Test results taken from PubChem BioAssay.

Experiment: small-molecule microarray binders of probe aLefty2, primary screen, biochemical, biotinylated probe, 635/667 nm fluorescence (AID 1094);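 also: score merges spot fluorescence near 667 nm with spot signal-to-noise ratio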
Settings: higher = more signal
Work on `O=C1c2ccccc2[C@](Cc2ccccc2I)(C(=O)O)[C@H](c2ccc(CO)cc2)N1Cc1ccccc1C(F)(F)F` yielded a composite z-score of -0.243. `C=CCN1C(=O)[C@@]2(O[C@@H](CCO)[C@H]([Si](C)(C)c3ccc(OC)cc3)[C@H]2C)c2cc(NC(C)=O)ccc21` showed a composite z-score of -0.0231. In the case of `O=C1O[C@@H](c2ccccc2)[C@@H](c2ccccc2)N2[C@@H](c3ccc(O)cc3)[C@]3(C(=O)Nc4ccccc43)[C@@H](C(=O)NC[C@H](O)c3ccccc3)[C@H]12`, the composite z-score is reported as -0.12. `C=C(CCCC)C(=O)CC[C@@H](OC(=O)c1ccccc1-c1ccccc1C(=O)O)c1ccc(CO)o1` gave a composite z-score of 0.0202. In the case of `COCCOC(=O)N1C(=O)[C@@]2(c3cc(C#CCCO)ccc31)[C@H](c1ccc(O)cc1)N1[C@H](c3ccccc3)[C@H](c3ccccc3)OC(=O)[C@H]1[C@@H]2C(=O)N1CCCCCCC1`, the composite z-score is reported as 0.947. Molecule `O=C(NCC(O)CO)[C@]1(CCS(=O)(=O)c2ccccc2)N=C(c2ccc(OCCCO)cc2)O[C@@H]1c1ccccc1` (stereo not given in full) has a composite z-score of -0.0949. `CC(C)NC(=O)[C@@H]1c2ccccc2C(=O)N(C2CCCCC2)[C@H]1c1ccc(CO)cc1` showed a composite z-score of 0.25. For `CCOC(=O)C=Cc1cccc(OC)c1O`, the composite z-score was -0.249. `NC(=O)NCC#Cc1ccc2c(c1)[C@]1(C(=O)N2)[C@H](C(=O)NC[C@H](O)c2ccccc2)[C@H]2C(=O)O[C@H](c3ccccc3)[C@H](c3ccccc3)N2[C@@H]1c1ccccc1OCCO` gave a composite z-score of -0.186. `CN1C(=O)C2C(C1=O)C1C=C(c3ccc(CO)cc3)C2C(C2CC2)N1Cc1cc2c(cc1Br)OCO2` (stereo not given) gave a composite z-score of 0.313. `O=C1OCCC/C=C\[C@H]2OC34C=CCN(Cn5nnc6ccccc65)C(=O)[C@H]3N(CCCO)C(=O)[C@@H]4C12` (stereo not given in full) gave a composite z-score of -0.225. Work on `CC(C)N1C(=O)c2ccccc2[C@](C)(C(=O)NC2CC2)[C@@H]1c1ccc(CO)cc1` yielded a composite z-score of -0.14. Work on `O=C1C2C=CC(C(O)CCc3ccccc3)N(Nc3ccccc3)C2C(=O)N1c1ccccc1` (stereo not given) yielded a composite z-score of 0.231. In the case of `O=C1O[C@H](c2ccccc2)[C@H](c2ccccc2)N2[C@H]1[C@@H](C(=O)N1CCCCCCC1)[C@]1(C(=O)Nc3ccc(C#CC4=CCCCC4)cc31)[C@H]2c1ccc(O)cc1`, the composite z-score is reported as 1.91. `CC(C)OC(=O)C1=CCC(c2cccc(Cl)c2)O1` (stereo not given) gave a composite z-score of -0.245. `C=CCN1C(=O)[C@@]2(O[C@@H](CCO)[C@H]([Si](C)(C)c3ccc(OC)cc3)[C@H]2C)c2cc(N3C(=O)COc4ccccc43)ccc21` showed a composite z-score of -0.275. Molecule `C=CCC(OC(C)=O)[C@@H]1[C@@H](N(Cc2ccc(-c3ccccc3)cc2)C(=O)c2ccc(C)cc2)c2cc(OCCCO)ccc2N1C(=O)c1ccc2ccccc2n1` (stereo not given in full) has a composite z-score of 0.407. For `COCCOC(=O)N1C(=O)[C@@]2(c3cc(C#CC4=CCCCC4)ccc31)[C@H](c1ccc(OCCO)cc1)N1[C@H](c3ccccc3)[C@H](c3ccccc3)OC(=O)[C@H]1[C@@H]2C(=O)Nc1nc2ccccc2s1`, the composite z-score was -0.0242. `O=[N+]([O-])c1ccc(C[n+]2ccc(CCCO)cc2)o1` showed a composite z-score of 0.24. Work on `C=C(C)[C@@H]1CC=C(C(O)C2C=CC3C(=O)N(Cc4ccccc4)C(=O)C3N2n2cnnc2)CC1` (stereo not given in full) yielded a composite z-score of 0.0864. `CCCNC(=O)[C@@]1(C)c2ccccc2C(=O)N(Cc2cc(F)cc(C(F)(F)F)c2)[C@H]1c1ccc(CO)cc1` showed a composite z-score of -0.174. Molecule `CO[C@H]1O[C@H](CO)[C@@H](OC(=O)Nc2cccc(F)c2)[C@H](OC(=O)Nc2ccccc2-c2ccccc2)[C@@H]1OC(=O)Nc1ccccc1-c1ccccc1` has a composite z-score of 0.134. For `CCOC(=O)N1C(c2ccc(OCCCO)cc2)=NC(C(=O)OC)N1C(=O)OCC` (stereo not given), the composite z-score was 0.174. In the case of `COCCCNC(=O)[C@@]1(Cc2ccccc2I)c2ccccc2C(=O)N(Cc2ccccc2)[C@H]1c1ccc(CO)cc1`, the composite z-score is reported as -0.204. `COc1ccc(C#Cc2ccc3c(c2)[C@]2(C(=O)N3)[C@H](C(=O)N3CCN(c4ncccn4)CC3)[C@H]3C(=O)O[C@H](c4ccccc4)[C@H](c4ccccc4)N3[C@@H]2c2ccc(O)cc2)cc1` gave a composite z-score of 0.0897. For `CN(C)CCCC[C@@H]1NC(=O)[C@@H]2C[C@H](C(=O)NCc3ccc(F)cc3)[C@H](c3cccc(OCCO)c3)N2C1=O`, the composite z-score was 0.823. In the case of `O=C1O[C@@H](c2ccccc2)[C@@H](c2ccccc2)N2[C@@H](c3ccc(O)cc3)[C@]3(C(=O)Nc4ccc(C#CCCO)cc43)[C@@H](C(=O)O)[C@H]12`, the composite z-score is reported as 1.55. `CC(C)NC(=O)[C@@]1(c2ccc([N+](=O)[O-])cc2)CC(=O)N(C(C)C)[C@@H]1c1ccc(CO)cc1` gave a composite z-score of 0.0945. Molecule `C=CCC(OC(C)=O)[C@@H]1[C@@H](N(Cc2ccc(-c3cccc(C(F)(F)F)c3)o2)C(=O)Cc2ccc(OC)cc2)c2cc(OCCCO)ccc2N1C(=O)Cc1ccc(OC)cc1` (stereo not given in full) has a composite z-score of -0.107. For `C[n+]1ccc2ccc(O)cc2c1`, the composite z-score was -0.0562. With `C=C(CCCC)/C(=C/C[C@H](OC(C)=O)c1ccc(CO)o1)c1cc(C(=O)OC)ccc1OC` the composite z-score was -0.0371. Molecule `COCCOC(=O)N1C(=O)[C@@]2(c3cc(C#Cc4ccc(OC)cc4)ccc31)[C@H](c1ccc(OCCO)cc1)N1[C@H](c3ccccc3)[C@H](c3ccccc3)OC(=O)[C@H]1[C@@H]2C(=O)N1CCc2cc(OC)c(OC)cc2C1` has a composite z-score of -0.202. With `CC(C)C(O)C1C=CC2C(=O)N(C)C(=O)C2N1N1CCCCC1` (stereo not given) the composite z-score was 0.169. `CCN(CC)c1ccc(N2CC=CC34O[C@@H]5C=CCOC(=O)[C@@H]5[C@H]3C(=O)N(CCCCCO)[C@@H]4C2=O)cc1` (stereo not given in full) gave a composite z-score of -0.138. `Cc1cc(C)c(C(O)C2C=CC3C(=O)NC(=O)C3N2Nc2ccccn2)c(C)c1` (stereo not given) gave a composite z-score of 0.0961.
